In the library only some 3% were active in any assay of this set; here they are far more common.
C8 TRAIL sens = caspase-8 TRAIL sensitization; NB7+C8 cells + TRAIL, ATPlite viability luminescence; inhibition (viability loss, TRAIL sensitization), % at 10 µM; hit rate 1% among 360,000;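 active means compounds causing at least 50% loss of cell viability in the single-dose screen, relative to plate controls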
SENP6 inh = SENP6 protease inhibition; Recombinant SENP6 catalytic domain, aminoluciferin luminescence; inhibition, % at 10 µM; hit rate 1.8% among 330,000;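 active means inhibition above about 50% at the single tested dose, limit read from the data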;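 further: plate controls were DMSO wells with enzyme for no effect and DMSO wells lacking enzyme for full effect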
SENP8 block-1 = inhibitors of human SENP8 protease; recombinant SENP8, Nedd8 substrate fluorescence; Q96LD8; inhibition, % at 20 µM; hit rate 0.64% among 360,000; AID 602440; in the data active means inhibition mostly above about 40%, no sharp cut-off; inactive means mostly below about 27%
PPC-1+TRAIL kill = compounds killing PPC-1 cancer cells with TRAIL present (potentiator screen, no TRAIL-free arm) | AID 1443 | cell killing (% activity), % at 4 µM or 5 µM | hit rate 0.41% among 220,000 | PPC-1 cells + TRAIL, ATPLite viability luminescence;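 active means cell killing above 50% in the first pass at 4 µM, then a duplicate retest at 5 µM averaging 50% or more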;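 further: plate controls were cells with TRAIL plus DMSO for no effect and medium-only wells lacking cells for full effect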
SENP8 block-2 = blocks the human protease SENP8; Q96LD8; purified SENP8, Z-RLRGG-aminoluciferin cleavage, luminescence; inhibition, % at 10 µM; hit rate 1.2% among 330,000; AID 2540; in the data active means inhibition above about 50%
SENP7 block = inhibitors of human SENP7 protease. Q9BQF6. recombinant SENP7, Z-RLRGG-aminoluciferin luminescence, 40 min. inhibition, % at 5 µM. hit rate 1.5% among 330,000;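 active means inhibition above about 50% at the single test dose, limit read from the data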;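 further: plate controls were DMSO with enzyme for no effect and no enzyme buffer wells for full effect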
Target sequence (Q9BQF6 706-1050 limits assumed): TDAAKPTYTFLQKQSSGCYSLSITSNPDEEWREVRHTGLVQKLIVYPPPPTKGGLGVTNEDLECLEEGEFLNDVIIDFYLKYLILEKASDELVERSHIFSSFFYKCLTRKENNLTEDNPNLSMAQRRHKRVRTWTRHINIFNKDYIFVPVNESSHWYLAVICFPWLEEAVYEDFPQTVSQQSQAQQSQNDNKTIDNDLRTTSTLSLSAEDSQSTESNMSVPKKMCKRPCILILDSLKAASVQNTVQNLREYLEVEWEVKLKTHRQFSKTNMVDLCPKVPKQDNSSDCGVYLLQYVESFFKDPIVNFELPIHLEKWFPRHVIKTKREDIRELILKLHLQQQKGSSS
SENP8 conf = confirmation of human SENP8 protease inhibitors. shares compounds with SENP7 block. Recombinant SENP8, Z-RLRGG-aminoluciferin luminescence, 60 min. inhibition, % at 12.5 µM. hit rate 40% among 6,200. AID 488912;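 active means mean inhibition across replicates above about 50%, limit read from the data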
SENP6 confirm = confirmation of human SENP6 protease inhibitors | hit rate 58% among 6,200 | recombinant SENP6, Z-RLRGG-aminoluciferin luminescence | shares compounds with SENP7 block | inhibition, % at 12.5 µM
SENP7 confirm = confirmation of human SENP7 protease inhibitors | shares compounds with SENP7 block | recombinant SENP7, Z-RLRGG-aminoluciferin luminescence, 40 min | inhibition, % at 12.5 µM | hit rate 69% among 6,200 | AID 488917
Casp3 select = inhibits human caspase-3 in SENP selectivity test; shares compounds with SENP7 block; purified caspase-3, Z-DEVD-aminoluciferin luminescence, 60 min; inhibition, % at 12.5 µM; hit rate 60% among 6,200;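 active means mean inhibition above about 50%, limit read from the data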;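 further: plate controls were enzyme with DMSO for no effect and wells without caspase-3 for full effect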
Luc interf = luminescence interference (SENP counter-screen) | inhibition, % at 12.5 µM | shares compounds with SENP7 block | AID 488919 | hit rate 39% among 6,200 | Pre-incubated SENP8/Z-RLRGG-aminoluciferin, luciferase luminescence interference;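 active means mean inhibition above about 50% when retested at one dose, limit read from the data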;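 further: plate controls were DMSO wells with completed reaction for no effect and substrate without enzyme for full effect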
Numbers without * were called inactive; . = no result shown.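 How the source made its calls, unless noted: active means mean inhibition above about 50% in the one-dose retest (limit read from the data); inactive means the rest.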

SMILES	C8 TRAIL sens	SENP6 inh	SENP8 block-1	PPC-1+TRAIL kill	SENP8 block-2	SENP7 block	SENP8 conf	SENP6 confirm	SENP7 confirm	Casp3 select	Luc interf
O=C(Nc1cccnc1)c1ccc(-c2ccccc2)cc1	34.9	32.6	18.5	41.2	65.8*	82.2*	50.9*	70.5*	96.3*	75.2*	37.3
C=C(C)C(O)CC/C(C)=C/Cc1c(O)ccc(C(=O)/C=C/c2ccc(O)cc2)c1O (stereo unspecified)	48.5	87.8*	36.0	.	89.5*	64.8*	96.6*	96.0*	98.6*	37.4	39.2
Oc1ccc(N=Nc2n[nH]c(-c3ccccc3)n2)cc1	33.4	94.2*	19.7	13.6	96.1*	98.3*	97.8*	98.5*	102.3*	97.8*	97.5*
CC(=O)N(/N=C1\Sc2ccccc2C1=O)c1ccccc1C	25.1	86.9*	-7.0	28.8	89.6*	63.4*	15.2	82.0*	35.8	4.9	7.5
C=CCNC(=O)C1CC(=O)N(c2ccc(OCC(=O)N3CCCC3)cc2)C1 (stereo unspecified)	-0.9	-5.8	13.5	.	-8.0	9.1	.	.	.	.	.
COc1cccc(NC(=O)c2ccccc2F)c1	36.7	51.3*	-7.2	.	49.3	45.5	25.2	19.1	67.0*	72.0*	53.1*
CN(C)c1ccc(/C=N/NC(=O)c2nonc2N)cc1[N+](=O)[O-]	-0.8	45.3	29.2	5.7	20.9	55.5*	27.1	26.8	76.4*	75.1*	59.3*
O=C(Nc1ccc(C(=O)c2ccccc2)cc1)c1ccccc1	13.5	38.5	17.7	.	19.6	28.6	.	.	.	.	.
COc1cccc(C(=O)Nc2ccc3nc4n(c(=O)c3c2)CCCC4)c1	4.4	52.9*	14.2	.	22.2	44.6	24.9	22.8	70.9*	72.8*	45.5
Cc1cc(C)n(CC(=O)Nc2ccc(N3CCOCC3)c(Cl)c2)c(=O)c1C#N	11.4	-9.5	-3.9	.	5.1	-14.0	.	.	.	.	.
CC(C)c1ccc2oc(-c3cc(N)ccc3O)nc2c1	66.3*	94.1*	-115.0	28.1	90.7*	86.1*	44.3	91.4*	93.9*	69.7*	20.2
Nc1cccc(-c2cn(-c3cc4cc(C#CC5(O)CCCCC5)ccc4oc3=O)nn2)c1	-2.4	5.9	-4.9	.	5.8	0.3	.	.	.	.	.
COc1ccccc1OCC(=O)N/N=C1\CCCCc2ccccc21	5.0	1.4	16.1	19.4	-4.0	-0.2	.	.	.	.	.
CCOc1ccccc1CN1CCN(CCCc2ccccc2)CC1CCO (stereo unspecified)	9.6	2.0	12.7	.	-3.2	-3.0	.	.	.	.	.
CN(C)c1ccc(C(=O)OCc2ccccc2)cc1	4.6	-2.3	1.9	-2.7	-17.2	-2.7	.	.	.	.	.
Nc1nc(-c2ccc3ccccc3c2)cs1	32.6	33.2	-255.3	33.5	68.6*	73.8*	0.1	83.1*	96.8*	64.0*	84.3*
O=C(Nc1sc2c(c1C(=O)O)CCC2)c1cccc(Cl)c1	0.1	97.0*	-11.2	.	95.1*	68.1*	96.2*	98.6*	102.4*	94.8*	97.5*
CCOc1ccc(C(=O)NCC(=O)OCC(=O)N(C)CC(=O)Nc2ccccc2CC)cc1OCC	9.5	.	-8.2	.	.	.	.	.	.	.	.
O=c1[nH]c(Nc2ccccc2)cc2ccccc12	-5.6	89.4*	-413.5	-1.7	95.9*	94.2*	55.2*	80.3*	59.0*	25.4	17.9
COc1ccc(/C=N/OCC(=O)Nc2nc3ccccc3s2)cc1OC	4.8	87.1*	20.9	18.0	69.8*	74.7*	11.1	78.2*	94.1*	63.5*	50.8*

Screening data from PubChem.
